Consider 9 compounds from PubChem BioAssay (NCI).

The panel holds about 83,000 compounds, 20% with a hit somewhere; the sample as a whole holds those more often.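 Results are percent growth after 48 hours of single-concentration exposure. 100 means growth as in untreated cells, lower positive values show inhibition; negative values down to -100 show cell death.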 Values without a mark were called inactive. Calls of active or inactive are those of the source. The calls were made as follows: active = growth percent below 10; inactive = the rest.

Test systems include SR leukemia; RPMI-8226 leukemia; OVCAR-8 ovarian; OVCAR-5 ovarian; OVCAR-4 ovarian; SK-OV-3 ovarian; IGROV1 ovarian; HS 578T breast; NCI/ADR-RES ovarian; T-47D breast; BT-549 breast; MDA-MB-435 melanoma; SW-620 colon; MCF7 breast; HCT-116 colon; HCC-2998 colon; KM12 colon.
Holding throughout (test): NCI-60 one-dose screen, 48 h (100 = growth as untreated, 0 = no growth, -100 = all killed)
What all share (details): 10 µM unless noted

Turning to `CN1CCN(c2nc(-c3csc(-c4ccncc4)n3)cc3ccccc23)CC1`, the growth with SR leukemia is -18.2% (active); in the assay on RPMI-8226 leukemia, 47.1%; with OVCAR-8 ovarian it was 84%; in the assay on OVCAR-5 ovarian, 76.1%; in the assay with OVCAR-4 ovarian, 84.9%; in the assay with SK-OV-3 ovarian, 86.4%. Moreover, the growth in the assay on IGROV1 ovarian was 56.8%; in the assay with HS 578T breast, 66.1%; with NCI/ADR-RES ovarian, 68%; in the assay with T-47D breast, 55.9%; in the assay with BT-549 breast it was 83.5%; with MDA-MB-435 melanoma it was 56.2%. In addition, the growth with SW-620 colon is 74.2%; with MCF7 breast, 67.8%; with HCT-116 colon, 25.4%; with HCC-2998 colon, 48.8%; in the assay on KM12 colon it was 62.6%.

As for `Cc1csc(Nc2cccc(Nc3nc(C)cs3)c2)n1`, the growth in the assay with SR leukemia is 63.9%; in the assay with RPMI-8226 leukemia it was 62.3%; in the assay with OVCAR-8 ovarian, 82.7%; in the assay on OVCAR-5 ovarian, 92%; in the assay on OVCAR-4 ovarian it was 66.8%; in the assay with SK-OV-3 ovarian it was 98.7%. For the same compound, the growth is 76.6% in the assay with IGROV1 ovarian; 85.3% in the assay on HS 578T breast; 66.9% in the assay with NCI/ADR-RES ovarian; 36.1% with T-47D breast; 73.7% in the assay with BT-549 breast; 82.1% with MDA-MB-435 melanoma. The growth was 88.6% with SW-620 colon; 73.3% with MCF7 breast; 56.5% with HCT-116 colon; 90.3% in the assay with HCC-2998 colon; 87.8% with KM12 colon.

In the case of `COc1ccc(S(=O)(=O)n2cc(C=O)c3ccccc32)c(OC)c1`, the growth is 16.4% with SR leukemia; 38.7% in the assay with RPMI-8226 leukemia; 76.1% in the assay with OVCAR-8 ovarian; 96.1% in the assay with OVCAR-5 ovarian; 80.9% with OVCAR-4 ovarian; 97.4% with SK-OV-3 ovarian. For the same compound, the growth with IGROV1 ovarian is 86.6%; in the assay with HS 578T breast, 78.3%; in the assay with NCI/ADR-RES ovarian it was 51%; in the assay with T-47D breast it was 65.6%; with BT-549 breast, 64.2%; in the assay with MDA-MB-435 melanoma, 29.6%. Also, the growth was 35.4% in the assay on SW-620 colon; 25.5% with MCF7 breast; 15.4% with HCT-116 colon; 110% with HCC-2998 colon; 95.4% in the assay on KM12 colon.

As to `COc1ccc(-c2ccnc3c(C#N)c(Nc4ccccc4)nn23)cc1OC`, the growth in the assay on SR leukemia was 73.8%; with RPMI-8226 leukemia, 78.3%; with OVCAR-8 ovarian, 85.2%; in the assay on OVCAR-5 ovarian, 83.2%; in the assay with OVCAR-4 ovarian, 103%; in the assay with SK-OV-3 ovarian it was 100%. Besides, the growth with IGROV1 ovarian is 96.1%; in the assay on HS 578T breast it was 84%; with NCI/ADR-RES ovarian it was 85.5%; in the assay on T-47D breast, 80.5%; with BT-549 breast, 86.1%; with MDA-MB-435 melanoma, 103%. The growth is 90% with SW-620 colon; 90.2% with MCF7 breast; 87.5% in the assay with HCT-116 colon; 99.1% with HCC-2998 colon; 96.6% with KM12 colon.

For `O=C(Nc1cc(Cl)cc(Cl)c1)Nc1ccc2oc(=O)ccc2c1`, the growth with SR leukemia is 3.42% (active); with RPMI-8226 leukemia it was 1.84% (active); in the assay on OVCAR-8 ovarian, 12.5%; in the assay on OVCAR-5 ovarian, 36.4%; in the assay with OVCAR-4 ovarian, 19.5%; with SK-OV-3 ovarian it was 25.7%. In addition, the growth in the assay on IGROV1 ovarian is 26.4%; with HS 578T breast it was 39.4%; in the assay on NCI/ADR-RES ovarian, 10.9%; in the assay with T-47D breast it was 3.54% (active); in the assay with BT-549 breast it was 29%; in the assay with MDA-MB-435 melanoma, 13.9%. For the same compound, the growth was 17.3% in the assay on SW-620 colon; 5.48% (active) in the assay with MCF7 breast; 1.36% (active) in the assay with HCT-116 colon; 27.3% in the assay on HCC-2998 colon; 11.5% in the assay on KM12 colon.

As for `CN1CCN(Cc2ccc(NC(=O)c3cncc(C#Cc4cnc5ccc(NC6CCOCC6)nn45)c3)cc2C(F)(F)F)CC1`, the growth with SR leukemia was -37.8% (active); with RPMI-8226 leukemia, -34.1% (active); in the assay with OVCAR-8 ovarian it was -52.4% (active); with OVCAR-5 ovarian it was 0.169% (active); in the assay on OVCAR-4 ovarian it was -29.1% (active); in the assay on SK-OV-3 ovarian, -22.9% (active). Also, the growth in the assay with IGROV1 ovarian is -21% (active); in the assay with HS 578T breast it was -26% (active); with NCI/ADR-RES ovarian, 7.41% (active); in the assay with T-47D breast, -66.2% (active); in the assay with BT-549 breast it was -94.4% (active); with MDA-MB-435 melanoma, -70.2% (active). Moreover, the growth in the assay with SW-620 colon is -42.1% (active); in the assay with MCF7 breast it was -60.3% (active); with HCT-116 colon, -79% (active); with HCC-2998 colon it was -19.8% (active); in the assay on KM12 colon it was -42.1% (active).

Consider `CCCCCCNC(=O)Oc1ccc(/C(=C(/C)c2ccccc2)c2ccc(OCCN(C)C)cc2)cc1`, for which the growth was -27.8% (active) with SR leukemia; 50.5% in the assay on RPMI-8226 leukemia; 73.6% in the assay with OVCAR-8 ovarian; 73% with OVCAR-5 ovarian; 73.6% in the assay on OVCAR-4 ovarian; 93.2% in the assay with SK-OV-3 ovarian. For the same compound, the growth with IGROV1 ovarian is 66.3%; with HS 578T breast it was 64.5%; in the assay on NCI/ADR-RES ovarian, 71.2%; in the assay with T-47D breast, 33.1%; with BT-549 breast it was 75.3%; in the assay with MDA-MB-435 melanoma, 53%. The growth was 27.3% in the assay on SW-620 colon; 18% in the assay on MCF7 breast; 22.6% in the assay on HCT-116 colon; 69.3% in the assay on HCC-2998 colon; 66.2% with KM12 colon.

As to `C(=C(\C1=NCCN1)n1cnc2ccccc21)/c1cccc2ccccc12`, the growth was 84.7% with SR leukemia; 87.2% with RPMI-8226 leukemia; 95.8% in the assay with OVCAR-8 ovarian; 81.4% in the assay with OVCAR-5 ovarian; 93.3% in the assay on OVCAR-4 ovarian; 89% with SK-OV-3 ovarian. The growth with IGROV1 ovarian was 89.7%; with HS 578T breast it was 92.9%; in the assay on NCI/ADR-RES ovarian, 96.8%; with T-47D breast, 82.4%; in the assay on BT-549 breast it was 107%; in the assay with MDA-MB-435 melanoma, 74%. Also, the growth is 102% with SW-620 colon; 57.3% with MCF7 breast; 88% in the assay with HCT-116 colon; 92.9% with HCC-2998 colon; 42.5% in the assay with KM12 colon.

For the compound `Cn1nc(Nc2ccccc2)c(C(=O)NN)c1N`, the growth in the assay with SR leukemia was 107%; in the assay with RPMI-8226 leukemia, 106%; in the assay with OVCAR-8 ovarian it was 97.5%; with OVCAR-5 ovarian it was 102%; in the assay on OVCAR-4 ovarian, 99.9%; in the assay on SK-OV-3 ovarian, 103%. Moreover, the growth with IGROV1 ovarian is 95.4%; in the assay on HS 578T breast, 99.7%; in the assay with NCI/ADR-RES ovarian, 93.9%; with T-47D breast, 95.4%; in the assay with BT-549 breast, 129%; with MDA-MB-435 melanoma, 105%. Further, the growth with SW-620 colon is 99.8%; with MCF7 breast, 89.7%; in the assay with HCT-116 colon, 113%; in the assay on HCC-2998 colon, 107%; in the assay with KM12 colon it was 99.4%.
